Assay outcomes deposited in PubChem by National Center for Advancing Translational Sciences (NCATS).
ELG1 genotox = genotoxicity induction in ELG1-luciferase HEK293T cells; HEK293T ELG1-luciferase reporter, luminescence, 16 h; Potency, µM (doses to about 46 µM), for inactives: at the highest dose activity change, positive = activation, most hits filed as activators; 330,000 compounds, 1.3% hits; further: % of control where 0% means no effect; nearly all actives have a fitted effect of over 60% in size
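ELG1-luciferase HEK293T cells, 2,000/well; compound pinned in; 16 hr, 37 °C, 5% CO2; ONE-Glo, 30 min RT; luminescence on CCD imager.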
FLuc counter = firefly luciferase modulation, counter-screen for miR-21 project; P08659; 360,000 compounds, 6.9% hits; purified FLuc, Km substrates, luminescence inhibition; Potency, µM (doses to about 57.5 µM), for inactives: at the highest dose activity change, negative = inhibition, hits mostly inhibitors;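 further: plate controls were vehicle for no effect and reference inhibitor for full effect; nearly all actives have a fitted effect of over 55% in size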
Target sequence (P08659 whole entry, looked up): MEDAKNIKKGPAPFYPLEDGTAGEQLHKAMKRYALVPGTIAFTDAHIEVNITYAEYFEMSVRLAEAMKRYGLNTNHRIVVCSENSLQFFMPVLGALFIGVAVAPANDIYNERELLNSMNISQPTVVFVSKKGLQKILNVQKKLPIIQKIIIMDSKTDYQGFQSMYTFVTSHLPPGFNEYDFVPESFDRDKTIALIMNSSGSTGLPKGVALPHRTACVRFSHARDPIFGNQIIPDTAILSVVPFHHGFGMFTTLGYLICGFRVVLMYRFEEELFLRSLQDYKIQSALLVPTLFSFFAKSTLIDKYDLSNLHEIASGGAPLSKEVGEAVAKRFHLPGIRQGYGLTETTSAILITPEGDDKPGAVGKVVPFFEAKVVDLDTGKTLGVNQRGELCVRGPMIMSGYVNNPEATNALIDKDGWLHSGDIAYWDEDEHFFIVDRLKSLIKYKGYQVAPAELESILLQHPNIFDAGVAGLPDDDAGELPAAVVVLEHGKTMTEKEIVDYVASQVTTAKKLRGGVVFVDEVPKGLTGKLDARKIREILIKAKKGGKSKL
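Biochemical qHTS of compounds, final roughly 60 µM downward over six points, against 10 nM purified firefly luciferase using Km concentrations of substrates (10 uM D-luciferin, 10 uM ATP) in Tris acetate pH 7.5 buffer; luminescence output.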
NPC1 prom act = NPC1 promoter activation | Potency, µM (highest dose often 9.22 µM), for inactives: top-dose activation, actives largely listed as activators | 320,000 compounds, 2.4% hits | Huh7 NPC1 promoter luciferase reporter, 24 h; further: % of control where 0% means no effect; nearly all actives have a fitted effect of over 60% in size
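Luminescence from an NPC1 promoter-driven luciferase reporter in stably transfected Huh7 cells was measured after 24 h compound treatment at 37 °C, followed by 10 min ambient incubation with luciferase detection reagent.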
SMN2 splice enh = enhancers of SMN2 splice variant expression. HEK293 SMN2-luciferase splicing reporter, luminescence, 30-36 h. Potency, µM (top dose mostly 46.1 µM), for the others: at the top dose activity change, positive = activation, most hits filed as activators. 210,000 compounds, 2.8% hits; further: % of control where 0% means no effect; nearly all actives have a fitted effect of over 55% in size
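HEK293 cells carry an SMN2 minigene-luciferase reporter in which exon 7 inclusion puts luciferase in frame. Cells were seeded at 2000 cells/well, attached for 10-12 hours, then exposed to compounds for 30-36 hours at 37C before ONE-Glo luminescence.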
Rab9 prom act = Rab9 promoter activation | Huh7 Rab9 promoter-luciferase reporter, luminescence, 24 h | Potency, µM (titrated, usually from 9.22 µM), for inactives: at the top dose activation, negative = inhibition, hits mostly activators | 320,000 compounds, 2.8% hits | AID 485297; further: % of control where 0% means no effect; nearly all actives have a fitted effect of over 60% in size
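Promoter activation is measured as luciferase luminescence in Huh7 cells stably transfected with a Rab9 promoter–luciferase construct, following 24 h compound exposure at 37 °C and 10 min reagent incubation at ambient temperature.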
* = called active by the depositor; [ ] = remark or other dose. An excerpt weighted towards active compounds, which were near 7.4% of everything screened. The call rests on the fitted dose curve; in most records, active means well fitted curve in the direction sought with a large enough effect; inconclusive means small, poorly fitted or top-dose-only effect, or another doubt; inactive means no such curve, though single readings can be large; an effect the other way counts as inactive or inconclusive. Potency means the concentration at half of the fitted maximal effect.

For N[C@@H](Cn1ccc(=O)c(O)c1)C(=O)O the results were NPC1 prom act 0%[46.1 µM] and Rab9 prom act -6%[46.1 µM].
`Cc1cc2nc(N3CCN(C(=O)c4ccco4)CC3)sc2cc1C` gave ELG1 genotox 19%, FLuc counter 6µM*, NPC1 prom act 2.5µM* and Rab9 prom act 0.79µM*.
For CC(C(=O)O)N1C(=O)/C(=C/C=C/c2ccco2)SC1=S (stereo unspecified) the results were ELG1 genotox 0%, FLuc counter 17µM*, NPC1 prom act 8%, SMN2 splice enh -9% and Rab9 prom act 1%.
`Cc1ccc(-n2c(SCC(=O)NCc3ccccc3)nc3n[nH]c(C)c3c2=N)cc1Cl` gave FLuc counter -1%.
`Cc1ccc(C(=O)O)cc1NC(=O)Nc1ccc2c(c1)OCO2` gave ELG1 genotox 8%, FLuc counter inconclusive, NPC1 prom act 13%, SMN2 splice enh inconclusive and Rab9 prom act 18%.
For N#Cc1nc(-c2cccs2)oc1NCC1CCCO1 (stereo unspecified) the results were ELG1 genotox 6%, FLuc counter -14%, NPC1 prom act 1%, SMN2 splice enh 16% and Rab9 prom act -1%.
COc1ccc(/C(N)=N/OC(=O)Cc2ccccc2OC)cc1 was read as ELG1 genotox 2%, FLuc counter inconclusive, NPC1 prom act 15%, SMN2 splice enh -10% and Rab9 prom act 1%.
For c1ccc2c(c1)NC1(CCCCC1)n1c-2nc2ccccc21 the results were ELG1 genotox inconclusive, FLuc counter 21µM*, NPC1 prom act inconclusive, SMN2 splice enh 25% and Rab9 prom act 28%.
Screening Cc1cccc(NC(=O)NCc2ccc3c(c2)cc(C)n3C)c1 returned ELG1 genotox inconclusive, FLuc counter -3%, NPC1 prom act 4%, SMN2 splice enh 2% and Rab9 prom act -4%.
Screening C[C@H]1Cc2c(COc3ccccc3)nc3c(c2CO1)CN(S(=O)(=O)c1ccc(C#N)cc1)CC3 returned SMN2 splice enh 0%[9.22 µM].
For COC(=O)C1(C)C=C2C(=C(c3ccccc3)C(=O)C2C)CN1 (stereo unspecified) the results were SMN2 splice enh -6%.
Cc1ccc(C(=O)NC2CCCCCCC2)c(Cl)c1 was read as ELG1 genotox 1.5µM*, FLuc counter 0.76µM*, NPC1 prom act 0.32µM* and Rab9 prom act 0.32µM*.
`CCc1ccc(/C(C)=N/NC(=O)c2ccccn2)cc1` gave ELG1 genotox 5%, FLuc counter inconclusive, NPC1 prom act 12%, SMN2 splice enh 17% and Rab9 prom act 1%.
COc1ccc(OC)c(NC(=O)c2ccc(NC(C)=O)cc2)c1 was read as ELG1 genotox 0%, FLuc counter -9%, NPC1 prom act -2% and Rab9 prom act -2%.
For COc1ccc(-c2cccc(NS(=O)(=O)c3cc(C)ccc3OC)c2)nn1 the results were FLuc counter -10%.
`Cc1ccc(-n2cc(CNCCCn3ccnc3C)c(-c3ccc(F)cc3)n2)cc1` gave ELG1 genotox 1%, FLuc counter 24µM*, NPC1 prom act -2% and Rab9 prom act -4%.
For Nc1[nH]c(N=NC(=O)c2ccccc2)c2ccccc12 the results were ELG1 genotox inconclusive, FLuc counter 4.8µM*, NPC1 prom act 1.8µM*, SMN2 splice enh 2.8µM* and Rab9 prom act 1.1µM*.
Screening COc1ccc2c(c1)CC/C(=C/c1ccncc1)C2=O returned ELG1 genotox 0%, FLuc counter 13µM*, NPC1 prom act -2%, SMN2 splice enh -58% and Rab9 prom act -14%.
For O=C(Nc1nc(-c2ccccc2)cs1)c1ccc(Br)o1 the results were ELG1 genotox 6%, FLuc counter 24µM*, NPC1 prom act 11%, SMN2 splice enh -5% and Rab9 prom act 20%.
`O=C(O)c1ccc(/C=N/Nc2ccc(F)cc2F)cc1` gave ELG1 genotox inconclusive, FLuc counter 0.54µM*, NPC1 prom act 0.32µM*, SMN2 splice enh 1.8µM* and Rab9 prom act 0.11µM*.
Screening CCNC(=O)CN(Cc1ccccc1)S(=O)(=O)c1ccccc1 returned ELG1 genotox 23µM*, FLuc counter 8%, NPC1 prom act 0%, SMN2 splice enh 0% and Rab9 prom act 0%.
`Cc1ccc(-c2nc3ccccc3[nH]2)cc1NC(=O)COc1ccccc1[N+](=O)[O-]` gave FLuc counter 3% and SMN2 splice enh -9%.
`Fc1cccc(CSc2nc3ccncc3[nH]2)c1` gave ELG1 genotox 16%, FLuc counter inconclusive, NPC1 prom act 25%, SMN2 splice enh 11µM* and Rab9 prom act inconclusive.
COC(=O)[C@@]1(Cc2ccccc2)[C@H]2c3cc(C(=O)N4CCCC4)n(Cc4ccc(C(F)(F)F)nc4)c3C[C@H]2CN1C(=O)c1ccccc1 was read as SMN2 splice enh -6%.
CC(NC(=O)Cc1ccc(NC(=O)N2CCSc3ncccc32)cc1)c1ccccc1 (stereo unspecified) was read as FLuc counter 6%.
O=C(Cn1c(=O)c2cc(Cl)ccc2n2nncc12)Nc1ccccc1 was read as FLuc counter -7% and SMN2 splice enh -2%.
For C#CCn1cnc2c(cnn2-c2ccc(F)cc2)c1=O the results were FLuc counter -9% and SMN2 splice enh -5%.
Screening CCOC(=O)C1CCN(C(=O)c2cnn(-c3ccc(F)cc3)c2-n2cccc2)CC1 returned FLuc counter -6%.
For O=C(CN1C(=O)NC2(CCCCC2)C1=O)Nc1nc2c(F)cc(F)cc2s1 the results were ELG1 genotox 1%, FLuc counter -12%, NPC1 prom act 2% and Rab9 prom act 3%.
`COc1cc(SC)ccc1C(=O)Nc1ccc(Cl)cn1` gave ELG1 genotox inconclusive, FLuc counter 0.076µM*, NPC1 prom act 0.89µM* and Rab9 prom act 0.89µM*.
O=C(OC1CCCCC1)c1cc2ccccc2oc1=O was read as ELG1 genotox inconclusive, FLuc counter 7.6µM*, NPC1 prom act inconclusive and Rab9 prom act inconclusive.
For CCOc1ccc2nc(NC(=O)CSc3ccc(Cl)cc3)sc2c1 the results were ELG1 genotox 25%, FLuc counter inconclusive, NPC1 prom act 2%, SMN2 splice enh 8% and Rab9 prom act 2%.
Screening Cc1ccc(CNc2ccc3c(c2)ncn3C(C)C)cc1 returned ELG1 genotox 9.2µM*, FLuc counter 6µM*, NPC1 prom act 2.2µM* and Rab9 prom act 2.8µM*.
Screening COc1ccc2nc(NCc3cccnc3)sc2c1 returned ELG1 genotox 13%, FLuc counter inconclusive, NPC1 prom act 23% and Rab9 prom act inconclusive.
CC(C)C(=O)Nc1ccccc1C(=O)OCC(=O)c1ccc2c(c1)OCCO2 was read as ELG1 genotox 0%, FLuc counter 1.3µM*, NPC1 prom act inconclusive, SMN2 splice enh -18% and Rab9 prom act 2.8µM*.
